Where “and” joins values, the source holds several entries; their conditions need not be identical. Equal entries are not always repeated. Compounds without any hit were thinned out: in the full panel of roughly 83,000, 20% have a hit.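 Growth was measured after 48 h exposure to one concentration of compound in 96-well plates. Values under 10 count as active.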 Values without a mark were called inactive. Calls of active or inactive are those of the source.

The test has as its system HL-60(TB) leukemia. Nature of the test: NCI-60 one-dose screen, 48 h (100 = growth as untreated, 0 = no growth, -100 = all killed). Conditions: 10 µM unless noted.
With `Cc1ncc(C(=O)Nc2ccc(CN3CCN(C)CC3)c(C(F)(F)F)c2)cc1C#Cc1cnc(NC2CC2)c2ncccc12`, the growth was 34.1%.

As for `Nc1c(C(=O)Nc2ccccn2)sc2nc3c(cc12)CCCCCC3`, the growth is -22.2% (active).

On to `Nc1c(S(=O)(=O)O)cc(Br)c2c1C(=O)c1ccccc1C2=O`, for which the growth was 103% and 91%.

With `Nc1c(Br)cc(Br)cc1-c1n[nH]c(=O)[nH]c1=O`, the growth was 94.4%.

In the case of `C=C(C[C@](O)(C(=O)/C=C/c1ccc(Cl)cc1)C(=O)OC)c1ccccc1`, the growth is 59.2%.

For `COc1ccc(-c2nc3ccccn3c2/C=C/C(=O)c2cc(OC)c(OC)c(OC)c2)cc1`, the growth is 49.9%.

For the compound `CN(C)C(C)(C)CC(C)(C)C`, the growth was 71.8%.

In the case of `CC1CCCc2sc3nc(NNC(=O)c4cnccn4)n(-c4ccccc4)c(=O)c3c21` (stereo unspecified), the growth was -33.4% (active) and -12.4% (active).

Consider `COc1cccc(-c2nc3sccn3c2-c2ccnc(NCCCNS(=O)(=O)c3ccc(C(F)(F)F)cc3)c2)c1`, for which the growth is 47.8%.

Consider `COc1cccc(C(=O)NNc2nc(N3CCOCC3)nc(N3CCN(C(c4ccccc4)c4ccccc4)CC3)n2)c1`, for which the growth is 76.4%.

As for `CC[C@@H](C(=O)[C@@H](C)[C@@H](O)[C@H](C)[C@@H]1O[C@@H]([C@@H](CC)C(=O)NCCc2ccc(F)cc2)CC[C@@H]1C)C1O[C@]2(C=CC(=O)[C@]3(CC[C@@](C)([C@H]4CC[C@](O)(CC)[C@H](C)O4)O3)O2)[C@H](C)C[C@@H]1C` (stereo partly specified), the growth is 6.93% (active).

Source of the values: PubChem BioAssay (NCI).
